# Assay outcomes (PubChem BioAssay)
# FLuc modulator: inhibits or activates purified firefly luciferase, miR-21 counter-screen; AID 588342; actives 6.9% (n = 360,000); Potency, µM (doses to about 57.5 µM), for the others: at the highest dose activity change, negative = inhibition, hits mostly inhibitors; purified FLuc, Km substrates, luminescence inhibition; P08659;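 also: plate controls were vehicle for no effect and reference inhibitor for full effect; nearly all actives have a fitted effect of over 55% in size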
# Target sequence (P08659 whole entry, looked up): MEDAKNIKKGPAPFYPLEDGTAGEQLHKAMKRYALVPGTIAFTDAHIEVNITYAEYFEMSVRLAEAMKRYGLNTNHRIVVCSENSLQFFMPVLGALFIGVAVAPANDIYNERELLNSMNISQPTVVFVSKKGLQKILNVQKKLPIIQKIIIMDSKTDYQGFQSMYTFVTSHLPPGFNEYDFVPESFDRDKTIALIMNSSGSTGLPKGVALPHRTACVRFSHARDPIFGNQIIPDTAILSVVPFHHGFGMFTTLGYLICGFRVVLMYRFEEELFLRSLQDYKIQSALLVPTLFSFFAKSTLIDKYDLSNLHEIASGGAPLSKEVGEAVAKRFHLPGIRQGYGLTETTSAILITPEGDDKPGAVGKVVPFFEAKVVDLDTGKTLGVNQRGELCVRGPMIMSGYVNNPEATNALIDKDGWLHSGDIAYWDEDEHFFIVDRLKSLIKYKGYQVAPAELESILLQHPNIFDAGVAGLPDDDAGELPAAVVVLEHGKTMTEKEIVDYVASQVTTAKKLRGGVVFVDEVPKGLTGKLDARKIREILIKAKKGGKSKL
#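 Purified P. pyralis luciferase, 10 nM final, with Km-level 10 uM D-luciferin and 10 uM ATP in 50 mM Tris acetate pH 7.5, 10 mM Mg acetate, 0.01% Tween-20, 0.05% BSA; 6-point qHTS titration about 60 µM downward; luminescence read.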
# ELG1 genotoxic: inducers of genotoxicity in HEK293T ELG1-luciferase cells. HEK293T ELG1-luciferase reporter, luminescence, 16 h. Potency, µM (titrated, usually from 46 µM), for inactives: top-dose activity change, positive = activation, most hits filed as activators. actives 1.3% (n = 330,000). AID 504466; also: % of control where 0% means no effect; nearly all actives have a fitted effect of over 60% in size
#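 Luminescence read-out: rising ELG1-luciferase signal, reflecting elevated ELG1 protein under genetic stress, flags genotoxic compounds. Cells were treated for 16 hr at 37 °C before ONE-Glo detection.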
# Rab9 prom act: Rab9 promoter activation | Huh7 Rab9 promoter-luciferase reporter, luminescence, 24 h | Potency, µM (doses to about 9.22 µM), inactives show at the top dose activation, negative = inhibition, usual class: activators | actives 2.8% (n = 320,000); also: % of control where 0% means no effect; nearly all actives have a fitted effect of over 60% in size
#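 Quantitative HTS format; Huh7 Rab9-luciferase reporter cells (1500/well) receive compound 2 h post-plating, incubate 24 h at 37 °C, then get luciferase reagent for 10 min before luminescence reading.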
# NPC1 promoter act: NPC1 promoter activation | AID 485313 | Huh7 NPC1 promoter luciferase reporter, 24 h | actives 2.4% (n = 320,000) | Potency, µM (doses to about 9.22 µM), for the others: top-dose activation, actives largely listed as activators; also: % of control where 0% means no effect; nearly all actives have a fitted effect of over 60% in size
#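 NPC1 promoter–luciferase Huh7 cells; 24 h compound; luminescence.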
# SMN2 splice up: increases expression of the SMN2 splice variant | HEK293 SMN2-luciferase splicing reporter, luminescence, 30-36 h | actives 2.8% (n = 210,000) | Potency, µM (top dose mostly 46.1 µM), for the others: at the highest dose activity change, positive = activation, usual class: activators; also: % of control where 0% means no effect; nearly all actives have a fitted effect of over 55% in size
#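 qHTS luciferase splicing reporter: luminescence rises when SMN2 exon 7 is included in transfected HEK293 cells. Compound exposure lasted 30-36 h at 37C, with 4.5 mM final sodium butyrate as control, followed by a ONE-Glo read.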
# * hit, by the source's call; ? = inconclusive; nt = no result shown; [ ] = remark or other dose. Sampled rows, rich in hits. Any-hit rate of the full collection: about 7.5%. Calls follow the shape of the dose curve; as a rule, active = well fitted curve in the direction sought with a large enough effect; inconclusive = small, poorly fitted or top-dose-only effect, or another doubt; inactive = no such curve, though single readings can be large; an effect the other way counts as inactive or inconclusive. Potency is read from the fitted curve at half-maximal effect.
SMILES,FLuc modulator,ELG1 genotoxic,Rab9 prom act,NPC1 promoter act,SMN2 splice up
Fc1ccc(-c2nc3c(Cl)cc(C(F)(F)F)cn3c2Cl)cc1,?,16.4µM*,0.1%,-0.5%,17.8µM*
Cc1ccccc1-c1nc2cc(NC(=O)Cc3ccc(Cl)cc3)ccc2o1,-10.2%,nt,nt,nt,-3.6%
Cc1cccnc1NC(=S)NCCc1ccccc1,16.9µM*,?,?,23.5%,?
Cc1ccc(Nc2nc(CSc3nnc(-c4ccc(F)cc4)n3C)cs2)cc1,1.35µM*,15.7%,?,?,10µM*
CC(=O)Nc1ccc(SCC(=O)c2cc(C)n(Cc3cccs3)c2C)cc1,16.9µM*,?,?,13.1%,-53.3%
CN(C)/N=C/C=C1\CCC/C(=C/c2cccs2)C1=O,0.849µM*,?,3.16µM*,?,nt
Cc1cccc(Cn2cnc3c(oc4ccccc43)c2=O)c1,-1.5%,nt,nt,nt,nt
Cc1cccc(-c2nc(SCC(=O)NCc3ccco3)c3c(=O)n(C)c(=O)n(C)c3n2)c1,-0.4%,nt,nt,nt,nt
O=C1NN(c2ccccc2)C(=O)/C1=C/c1ccc(-c2ccc(Cl)c(C(=O)O)c2)o1,?,-1.2%,-3.1%,-1.7%,10.7%
COc1cc(/C=N/N=C2/NC(=O)C(Cc3ccccc3)S2)ccc1O (configuration not stated),2.39µM*,25.1%,-2.2%,6.8%,66.0%
Cc1ccc2c(CC(=O)Nc3sccc3C(N)=O)coc2c1,10.7µM*,?,2.82µM*,2µM*,?
CCc1nnc(NC(=O)CSc2nc(C)cc(C)c2C#N)s1,?,?,0.501µM*,?,11.2µM*
CC(=O)Nc1nc(-c2ccc3c(c2)CC(C)N3C(=O)C2CC2)c(C)s1 (configuration not stated),?,-7.9%,3.4%,8.2%,nt
CC(=O)Nc1ccc(SCC(=O)c2cc(C)n(-c3ccccc3F)c2C)cc1,6.01µM*,?,23.5%,?,-70.4%
O=C1NC(=S)N/C1=C/c1ccc2c(c1)OCO2,?,-15.1%,-13.9%,-5.5%,nt
Cc1ccc(-c2cnc3ccccc3n2)cc1C,0.536µM*,?,23.2%,?,nt
Cc1ccc(NCc2ccc(C)s2)cc1,21.3µM*,13.1%,17.7%,17.7%,nt
O=C(CN1C(=O)CCC1=O)Nc1nc(-c2ccc(Oc3ccccc3)cc2)cs1,?,0.9%,12.8%,0.2%,-26.9%
Cc1cc(C(=O)Nn2c(-c3ccc(Br)cc3)nc3ccccc3c2=O)ccc1[N+](=O)[O-],3.0%,-4.7%,19.1%,-1.8%,1.8%[1.84 µM]
O=C(Nc1ccccn1)c1ccco1,?,9.0%,?,?,?
COc1ccccc1N1CCN(c2cc(N3CCCC3)nc(C)n2)CC1,6.6%,-5.3%,-4.6%,-5.9%,-40.4%
Cc1ccc(-n2ccnc2SCC(=O)c2c(N)n(C3CC3)c(=O)[nH]c2=O)cc1C,10.4%,1.3%,-6.3%,1.1%,nt
CC(C)COc1ccc(C(=O)Nc2ccccc2[N+](=O)[O-])cc1,?,?,?,?,15.8µM*
Cc1ccc(NC(=O)c2nnn(-c3cccc(C(F)(F)F)c3)c2N)cc1,-2.4%,15.2%,-2.0%,-2.6%,0.2%
COc1cc(OC)cc(-c2nnc(SCc3cccnc3)o2)c1,-16.9%,3.1%,8.6%,-8.0%,-2.8%
SMILES,FLuc modulator,ELG1 genotoxic,Rab9 prom act,NPC1 promoter act,SMN2 splice up
O=C(Nc1ccccc1)c1ccccc1O,10.7µM*,?,25.7%,26.4%,-4.3%
Cc1ccc(-c2nc(CNC(=O)NC3CCCCC3)c(C)o2)cc1,-0.2%,nt,nt,nt,nt
CCc1ccc(NC(=O)c2noc3c2CCCCC3)cc1,2.13µM*,?,0.631µM*,0.708µM*,10µM*
O=C(N/N=C/C1CC2CCC1C2)c1ccc2c(c1)OCO2 (configuration not stated),13.5µM*,1.0%,2.6%,-4.8%,-2.9%
COCCn1c(COc2ccc(C)cc2)nc2ccccc21,9.53µM*,10.8%,?,?,6.9%
COc1cccc(NC(=O)Cn2cc(C(=O)c3ccco3)c3ccccc32)c1,?,nt,nt,nt,-18.6%
Cc1cc(/C=C2\SC(N)=NC2=O)c(C)n1-c1ccc(F)cc1,0.849µM*,10.4%,19.5%,19.3%,nt
CC(=O)c1cccc(NC(=O)c2noc3c2CCCC3)c1,10.7µM*,nt,nt,nt,2.82µM*
O=C1CC(/C=C/c2ccncc2)=Nc2ccccc2N1,-19.2%,-10.9%,-4.8%,1.5%,-44.4%
COc1ccc(-c2cc(C(=O)N3CCC3)c3ccccc3n2)cc1OC,2.9%,2.7%,-1.7%,0.7%,nt
COc1ccc2[nH]cc(CCNc3cc(-c4ccoc4)ncn3)c2c1,nt,nt,nt,nt,-16.0%
CCOc1ccccc1C(=O)NCc1ccc2c(c1)CCN2C(C)=O,1.2%,nt,nt,nt,nt
COc1cc(/C=N/Nc2ccccn2)cc(OC)c1O,12µM*,-8.8%,3.8%,-5.7%,18.7%
CCN(C(=O)COC(=O)CNC(=O)c1sc2ccccc2c1Cl)C1CCCCC1,12µM*,2.3%,3.3%,-3.6%,nt
Cc1ccc(NC(=O)CSc2n[nH]c(-c3ccncc3)n2)cc1,?,-2.6%,0.0%,-0.1%,6.7%
CCOc1ccccc1NC(=O)CCc1c(C)nn(-c2ccc(N3CCCCC3)nn2)c1C,10.7µM*,-5.5%,21.0%,2.9%,nt
CCOc1ccc(CNc2cc(C)nc3nc(-c4cccc(C)c4)nn23)cc1OC,5.36µM*,nt,nt,nt,nt
COc1ccc(-c2cc3ccc(OCC(=O)NCC4CCC(C(=O)O)CC4)cc3oc2=O)cc1 (configuration not stated),0.953µM*,?,4.47µM*,3.16µM*,nt
CCn1cnc2cc(NCc3ccc(N(C)C)cc3)ccc21,?,?,-3.0%,0.1%,-18.1%
O=C(CSc1ccc(-c2ccco2)nn1)c1ccccc1,26.9µM*,12.9%,?,15.8%,18.3%
O=C(NCc1cccnc1)c1c[nH]c2cc3c(cc2c1=O)OCCO3,6.01µM*,?,2.4%,-0.6%,-43.7%
O=C(Cc1cc(=O)[nH]c(=O)[nH]1)NCc1ccccc1,1.2%,-3.8%,1.3%,-1.2%,-2.6%
O=C(NCc1ccccn1)C(=O)Nc1nc(C23CC4CC(CC(C4)C2)C3)cs1,?,-7.8%,-10.6%,-11.4%,nt
COc1cc(C(=O)O/N=C(\N)c2ccccn2)cc(OC)c1OC,-18.7%,?,27.6%,23.1%,nt
Cc1ccc(CSc2nc3ccncc3n2Cc2nc(-c3ccc(Cl)cc3)oc2C)cc1,?,nt,nt,nt,-0.5%
Cc1c(-n2c(SCC(N)=O)nc3ccccc3c2=O)c(=O)n(-c2ccccc2)n1C,-1.1%,0.7%,0.8%,-2.4%,17.8%
COc1ccc(CCNC(=O)CCc2c(C)c3cc4c(C)c(C)oc4cc3oc2=O)cc1OC,-3.2%,nt,nt,nt,7.3%
Cc1ccc2c(c1C)OC(=O)CC2c1ccccc1 (configuration not stated),-1.0%,3.1%,-0.7%,-0.3%,nt
COc1ccccc1NC(CC(=O)c1ccccc1)C(=O)OCC(=O)c1ccc(F)cc1 (configuration not stated),1.69µM*,1.64µM*,13.3%,15.9%,5.62µM*
